Sampled rows, rich in hits. Any-hit rate of the full collection: about 4.8%.
SMARCA2 activ: activators of SMARCA2 function | actives 1% (n = 370,000) | MG213 cells, MMTV-luciferase reporter, dexamethasone, overnight | activation, % at 9.1 µM | AID 652017; in the data active = activation above about 7.8%;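 also: 0% = vehicle wells and 100% = reference activator wells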
ssDAF12 agonist: activates DAF-12 receptor from parasite S. stercoralis; HEK293 ssDAF-12/GRIP1 lit1-tk-luc reporter, luminescence; % of 3 µM dafachronic acid response; activation, % at 6.8 µM; actives 1% (n = 370,000);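 active = activation above the mean over all tested compounds plus 3 SD, cut at about 0.9% in these data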;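 also: 0% = DMSO-only wells and 100% = 3 µM delta7-dafachronic acid wells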
hgDAF12 agonist: agonists of H. glycines DAF-12 nuclear receptor; actives 1.8% (n = 370,000); activation, % at 6.8 µM; HEK293 GAL4-hgDAF12 UAS-luciferase reporter, agonist luminescence; normalized to butyrate control; AID 687014;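 active = activation above a cutoff set at the mean of all screened compounds plus 3 SD, cut at about 10% in these data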;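 also: 0% = DMSO wells and 100% = sodium butyrate wells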
DAX1 inh-1: inhibitors of human orphan nuclear receptor DAX1 (NR0B1) | P51843 | inhibition, % at 6.75 µM | actives 0.99% (n = 340,000) | HEK293 Gal4-DAX1 luciferase reporter, luminescence;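 active = inhibition above the mean over all tested compounds plus 3 SD, cut at about 4.2% in these data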;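 also: 0% = DAX1-transfected cells with DMSO and 100% = empty-vector control cells with DMSO; inhibition shows as a rise in luminescence from relieved DAX1 repression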
Target sequence (P51843 207-470 limits assumed): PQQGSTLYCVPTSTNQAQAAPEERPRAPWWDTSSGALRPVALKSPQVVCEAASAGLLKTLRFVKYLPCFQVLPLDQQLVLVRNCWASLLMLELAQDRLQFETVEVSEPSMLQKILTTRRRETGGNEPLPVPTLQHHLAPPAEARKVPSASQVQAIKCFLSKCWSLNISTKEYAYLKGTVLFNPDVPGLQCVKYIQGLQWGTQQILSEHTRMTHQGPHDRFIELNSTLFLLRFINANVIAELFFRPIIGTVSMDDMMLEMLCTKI
hcDAF-12 act: activates DAF-12 receptor from parasite H. contortus | actives 1.4% (n = 370,000) | activation, % at 6.8 µM | HEK293 hcDAF-12 lit1-tk-luc reporter, luminescence; 0% DMSO, 100% Δ7-dafachronic acid;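 active = activation above the mean of all tested compounds plus 3 SD, cut at about 5.5% in these data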;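 also: 100% = response to 3 µM Δ7-dafachronic acid high control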
DAX1 inh-2: DAX1 (NR0B1) inhibition, primary screen | HEK293T StAR-luciferase reporter, SF-1/DAX-1 repression relief | inhibition, % at 6.8 µM | actives 1.1% (n = 370,000);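 active = inhibition above the mean over all tested compounds plus 3 SD, cut at about 3.6% in these data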;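 also: 0% = DAX-1 cells with DMSO and 100% = cells lacking DAX-1 with DMSO; higher inhibition means more luminescence from relief of DAX-1 repression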
SMARCA2 conf: confirmation of SMARCA2 (BRM) function activators. shares compounds with SMARCA2 activ. MG213 cells, MMTV-luciferase with dexamethasone, luminescence, overnight; MG213 cells expressing E1A, Rb sequestered; DMSO wells 0%, reference activator 100%. activation, % at 9.1 µM. actives 30% (n = 3,500);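 active = activation above its plate's cutoff, the mean activation of tested wells plus 3 SD, cut at about 7.9% in these data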
GAL4-VP16 Luc: counter-screen for SMARCA2 activators: GAL4-VP16 luciferase reporter activation | shares compounds with SMARCA2 activ | HEK293 GAL4-VP16 pG5luc reporter, luciferase luminescence; scaled: DMSO wells 0%, SAHA wells 100% | activation, % at 9.1 µM | actives 41% (n = 3,500);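 active = activation above the solvent-only control well mean plus 3 SD, averaged across control plates, cut at about 5.2% in these data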
* hit, by the source's call; · = no result shown.

SMILES	SMARCA2 activ	ssDAF12 agonist	hgDAF12 agonist	DAX1 inh-1	hcDAF-12 act	DAX1 inh-2	SMARCA2 conf	GAL4-VP16 Luc
CCOC(=O)c1nc2ccccc2c(=O)[nH]1	9.3*	-1	7	1	2	2	4	2
S=c1nccc(-c2ccc(Cl)cc2)[nH]1	8.1*	-2	-1	·	-3	0	-2	3
Nc1ccccc1C(=O)Nc1nccs1	4	-1	1	1	2	1	·	·
O=C(COC(=O)CNS(=O)(=O)c1cccc(Br)c1)NC(=O)Nc1ccc2c(c1)OCCO2	11*	0	2	-1	0	1	8	1
COc1ccc(/C(N)=N/OC(=O)c2ccco2)cc1	8.6*	0	11*	-1	4	3.9*	7	13*
Cc1cc(C)n(CC(=O)NC2CCCCC2)n1	-2	-1	1	-2	0	1	·	·
CCNC(=O)COc1ccc(CC)cc1	8.1*	-1	3	1	1	0	8.0*	2
Nc1[nH]n(-c2ccccc2)c(=O)c1N=Nc1ccccc1[N+](=O)[O-]	4	0	8	2	2	1	·	·
Cc1cc(C)c[n+](-c2nc([O-])sc2C=O)c1	2	-1	0	1	-1	1	·	·
CN1C(=O)C(C)(C)c2cc(S(=O)(=O)N3CCCC(C(=O)NCc4ccccc4Cl)C3)ccc21 (stereo unspecified)	10*	-1	0	0	0	-1	-3	4
C=CC[C@H](CC(=O)NCCO)C(=O)N[C@@H](COC(=O)[C@H](CC=C)CC(=O)OC(C)(C)C)Cc1ccccc1	-1	0	2	1	1	0	·	·
CN(C)CCN(C(=O)c1ccco1)c1nc2cc3c(cc2s1)OCCO3	9.7*	-1	7	1	3	2	2	4
O=c1c(Cl)c(NCCCO)cnn1-c1nc2ccccc2[nH]1	22*	1	3	1	2	0	17*	18*
OCC1OC(n2cnc3c(NCCc4ccccc4)ncnc32)C(O)C1O (stereo unspecified)	11*	0	13*	1	-1	2	5	7.8*
c1ccc(-c2noc(-c3ccccc3-c3ccccc3)n2)cc1	2	-1	0	0	-1	0	·	·
COCCNS(=O)(=O)c1ccc(F)c(OC)c1	14*	-1	0	0	0	0	-1	1
Cc1nc(N)sc1C(=O)N/N=C/c1ccc([N+](=O)[O-])cc1	2	-1	0	·	4	0	·	·
Nc1ccc(N2CCN(c3cccc(Cl)c3)CC2)cc1	-5	-1	0	0	0	-1	·	·
Cc1ccc(N2C(=O)c3ccccc3C2=O)cc1	-2	0	3	0	0	1	·	·
Oc1cccc(C=NNc2ccccn2)c1	-1	0	4	4	-2	2	·	·
COc1cccc(N=Nc2ccc3ccccc3c2O)c1	8.0*	1.6*	10	4	4	2	3	5.6*
O=C(NC(=S)NCC1CCCO1)c1ccccc1Br (stereo unspecified)	-3	-1	1	0	-1	0	·	·
CN1CCCN(C(=O)c2cc3c(s2)CCCC3)CC1	1	0	3	0	-1	1	·	·
O=C(Cn1cnc2ccccc2c1=O)c1ccccc1	5	-1	3	1	1	1	·	·
CS(=O)(=O)Nc1nnc(CCc2ccccc2)s1	-3	1	-3	0	1	0	·	·
SMILES	SMARCA2 activ	ssDAF12 agonist	hgDAF12 agonist	DAX1 inh-1	hcDAF-12 act	DAX1 inh-2	SMARCA2 conf	GAL4-VP16 Luc
CCN(CCn1cccn1)C(=O)CCc1nnc(CCCc2ccccc2)o1	8.7*	1.0*	13*	1	2	1	11*	6.4*
CCCCNC(=S)NNC(=O)c1csc(C)c1CC	8.3*	-2	1	0	0	-1	-2	2
CC(SCc1cc(=O)n2c([nH]c3ccccc32)c1C#N)C(=O)O (stereo unspecified)	11*	-1	1	1	0	0	0	0
Cc1cccc(CSc2nnc(N)n2-c2ccccc2)c1	-1	-2	-1	1	0	0	·	·
O=C(Nc1ccc(S(=O)(=O)N2CCCC2)cc1)c1cccc(OC(F)F)c1	-2	-1	-4	-1	-3	-3	·	·
CNc1nnc(-c2cc3cc(Cl)ccc3oc2=O)s1	9.7*	-1	3	2	0	1	10*	11*
COc1ccc(/C=N\NC(=O)c2ccc(=O)[nH]n2)cc1O	12*	-1	4	0	3	0	-1	0
O=C(CSc1ccccc1F)Nc1ccc2c(c1)OCO2	11*	-1	11*	1	2	2	6	5.7*
COc1ccc(N2CC(C(=O)Nc3cccc(C)n3)CC2=O)cc1 (stereo unspecified)	8.0*	0	0	0	-2	0	1	2
CC1(NC(=O)NCCCCCCNC(=O)NC2(C)CCS(=O)(=O)C2)CCS(=O)(=O)C1 (stereo unspecified)	-1	-1	-2	2	-2	0	·	·
CCN1CCN(Cc2ccc(NC(=O)c3cc(NC(=O)C(=O)c4c[nH]c5ccccc45)cc(OC)c3)cc2C(F)(F)F)CC1	10*	-1	0	0	1	0	-15	3
CC(C)(C)c1ccc(C(=O)NCC(=O)NCc2ccccn2)cc1	8.4*	-1	0	-1	1	1	1	2
O=S1(=O)CC2c3ccc(F)cc3CN2CN1Cc1ccc(F)cc1 (stereo unspecified)	0	0	2	·	1	0	·	·
COc1ccc(OCCSc2nc(N)cc(N)n2)cc1	11*	-1	3	0	1	3	8.6*	8.5*
O=C(/C=C/c1cccc([N+](=O)[O-])c1)c1ccco1	-1	-1	2	0	-1	-1	·	·
Oc1ccc(Br)cc1C=Nc1ccc(Cl)cc1	2	-1	-2	2	0	-1	·	·
COc1cccc(C(=O)Nc2ccc(NC(=O)C3CC3)cn2)c1	8.4*	-1	7	1	0	2	-1	8.2*
CCN1CCc2c(OCC(=O)N3CCC(C)CC3)cccc2C1=O	8.4*	-1	2	0	-1	0	-6	0

Screening results from PubChem.
